Assay results published in PMC5540273 (PLoS ONE, 2017).

Experiments:
Settings in all cases: concentration: 1 μM, replicates: in singlicate; n = 1
PRKCI = system: PRKCI
PRKCQ = system: PRKCQ
PRKD1 = system: PRKD1
PRKD2 = system: PRKD2
PRKD3 = system: PRKD3
PRKG1 = system: PRKG1
PRKG2 = system: PRKG2
PRKR = system: T1, PRKR
T1 construct: gene EIF2AK2

PRKX = system: PRKX
PRP4 = system: PRP4
PYK2 = system: T2, PYK2
T2 construct: gene PTK2B

QSK = system: QSK
RAF1 = system: RAF1
RET = system: RET
RIOK1 = system: RIOK1
RIOK2 = system: RIOK2
RIOK3 = system: RIOK3
RIPK1 = system: RIPK1
RIPK2 = system: RIPK2
RIPK4 = system: RIPK4
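Note: KINOMEscan kinase panel screen.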

Row | SMILES | %Inh (PRKCI) [%] | %Inh (PRKCQ) [%] | %Inh (PRKD1) [%] | %Inh (PRKD2) [%] | %Inh (PRKD3) [%] | %Inh (PRKG1) [%] | %Inh (PRKG2) [%] | %Inh (PRKR) [%] | %Inh (PRKX) [%] | %Inh (PRP4) [%] | %Inh (PYK2) [%] | %Inh (QSK) [%] | %Inh (RAF1) [%] | %Inh (RET) [%] | %Inh (RIOK1) [%] | %Inh (RIOK2) [%] | %Inh (RIOK3) [%] | %Inh (RIPK1) [%] | %Inh (RIPK2) [%] | %Inh (RIPK4) [%]
1 | Cn1cc(-c2ccc3c(c2)CCN3C(=O)Cc2ccccc2Cl)c2c(N)ncnc21 [GSK2608885] | 10 | 83 | 0 | 47 | 54 | 0 | 0 | 0 | 19 | 8 | 38 | 23 | 94.9 | 99.9 | 23 | 0 | 21 | 0 | 99.4 | 0
2 | Cc1nnc(-c2ccc(C)c(-c3ccc(C(=O)Nc4ccc(NS(C)(=O)=O)cc4)cc3)c2)o1 [GW702865] | 13 | 0 | 0 | 0 | 17 | 7 | 10 | 8 | 0 | 56 | 0 | 0 | 2 | 45 | 22 | 0 | 27 | 36 | 14 | 0
3 | O=C1Cc2cc(Nc3nc(NCc4cccc(S(=O)(=O)C(F)(F)F)c4)ncc3C(F)(F)F)ccc2N1 | 0 | 4 | 16 | 0 | 26 | 0 | 1 | 0 | 0 | 10 | 6 | 0 | 0 | 5 | 0 | 35 | 0 | 2 | 0 | 0
4 | CN1c2ccc(NCc3ccc(F)cc3)cc2-c2c(cnn2C)S1(=O)=O | 29 | 12 | 13 | 1 | 0 | 0 | 7 | 0 | 0 | 33 | 0 | 10 | 1 | 0 | 10 | 0 | 0 | 3 | 0 | 0
5 | O=C1NC(=O)C(N2CCc3ccccc32)=C1c1cccc(Cl)c1 [SB-408010] | 1 | 29 | 4 | 6 | 3 | 0 | 0 | 0 | 0 | 8 | 12 | 0 | 0 | 4 | 5 | 0 | 30 | 0 | 0 | 0
6 | COc1ccc(Nc2nccc(N3CCC(NC(=O)Nc4cc(C)ccc4C)C3)n2)cc1 (stereo not drawn) [GSK1379741] | 7 | 22 | 0 | 0 | 4 | 0 | 0 | 0 | 6 | 22 | 7 | 1 | 13 | 52 | 25 | 0 | 0 | 0 | 14 | 8
7 | COc1cc2c(cc1OCCN1CCN(C)CC1)ncc1c3ccc(C#N)cc3[nH]c21 | 22 | 17 | 0 | 0 | 10 | 0 | 13 | 30 | 19 | 79 | 2 | 67 | 0 | 29 | 93.1 | 24 | 85 | 14 | 49 | 15
8 | O=c1cc(N2CCOCC2)nc2n(Cc3cccc(Cl)c3Cl)c(C3CC3)nn12 [GSK2358994] | 4 | 0 | 13 | 0 | 17 | 14 | 0 | 0 | 0 | 0 | 0 | 0 | 0 | 8 | 13 | 25 | 37 | 0 | 0 | 16
9 | Cc1nnc(-c2ccc3ncc(-c4ccc(S(C)=O)cc4)n3c2)o1 (stereo not drawn) | 0 | 0 | 0 | 13 | 0 | 0 | 0 | 0 | 19 | 2 | 0 | 0 | 49 | 9 | 0 | 0 | 0 | 0 | 21 | 24
